Measured values published in PubChem BioAssay (NCI).
This is part of a sample that, as a whole, favours compounds with a hit. Of some 83,000 tested, about 20% had one in any assay.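 Method: cells in 96-well plates; compound added at one concentration; 48 h incubation; percent growth measured; values under 10 scored active.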 Unmarked numbers belong to inactive results. Active and inactive are the calls of the source.

The compounds below were run on HL-60(TB) leukemia (assay: NCI-60 one-dose screen, 48 h (100 = growth as untreated, 0 = no growth, -100 = all killed)). Details: 10 µM unless noted.

Row | SMILES | growth
1 | Cc1ccc(NC(=O)C(Cl)Cl)cc1 | -48.8% (active)
2 | O=C1CCCCC=C1C[N+](=O)[O-] | 0.0104% (active)
3 | O=c1[nH]c2ccc(Cl)cc2c2ccccc12 | 130%
4 | O=C(Nc1ccccc1Cl)c1cnc2ccc(C3CCNCC3)cn12 | 103%
5 | CC(=O)Nc1nc(C)c(C(=O)N/N=C/c2cccs2)s1 | 130%
6 | Nc1ccc(-c2cc3c(NCc4ccccc4)ncnc3s2)cc1 | 85.5%
7 | O=C(O)c1cccc2c1-c1ccccc1C2=O | 106%
8 | Cc1ccc(C2CC(c3cccc(Nc4ccncc4)c3)=NN2c2ccccc2)cc1 (stereo not given) | -56.6% (active)
9 | COCCCC/C(=N\OCCN)c1ccc(C(F)(F)F)cc1 | 122%
10 | O=C(Nc1ccc(F)cc1)c1cc2cc(Nc3nc(-c4ccccc4)nc4ccccc34)ccc2oc1=O | 102%
11 | COc1ccc(/C=C(/C(=O)N2CCN(c3ccccc3)CC2)c2cc(OC)c(OC)c(OC)c2)cc1O | -34.5% (active)
12 | COc1cc(/C=C2\CN(S(=O)(=O)c3ccccc3)C/C(=C\c3cc(CN4CCCCC4)c(O)c(OC)c3)C2=O)cc(CN2CCCCC2)c1O | -37.6% (active)
13 | c1ccc2c(c1)OC1OC2Oc2ccccc21 | 80%
14 | CCOC(=O)/C(O)=C(\C=N\C(=S)Nc1ccc(Cl)c(Cl)c1)C(=O)OCC | 83.6%
15 | COc1ccc(-c2nc(N3CCCC3=O)sc2Br)cc1OC | 101%
16 | COc1cccc2c1C(=O)c1c(O)c3c(c(O)c1C2=O)C[C@](O)(C(=O)CO)C[C@H]3O[C@@H]1C[C@@H](NC(=O)CCCCCN(C)C2(c3ccc(F)cc3)CC3CCC2C3)[C@H](O)[C@@H](C)O1 (stereo not given in full) | 84.9%
17 | COC(=O)CCc1c(/C=C2\N=C(c3ccc[nH]3)C=C2OC)[nH]c(C)c1C(=O)OCc1ccccc1 | -14.3% (active)
18 | CC(C)(C)CC(C)(C)c1ccc(OCCOCC[N+](C)(C)Cc2ccccc2)cc1 | -63.5% (active)
19 | O=C(Nc1ccc(Cl)c(Cl)c1)OCn1ncc2ccc([N+](=O)[O-])cc21 | 96.3%
20 | Cc1ccccc1CNc1c2ccccc2nc2ccccc12 | 15.3%

Row | SMILES | growth
21 | COc1cc(/C=C/C(=O)/C=C/c2ccc(-n3ccnc3C)cc2)ccc1O | 49.5%
22 | O=S(=O)(NCCNc1nccc(-c2c(-c3cccc(F)c3)nc3occn23)n1)c1ccc(Br)cc1 | 103%
23 | C=COC(=O)C(C)(C)C | 98.9%
24 | Fc1cccc(COc2ccc(Nc3ncnc4onc(-c5ccccc5)c34)cc2)c1 | 7.34% (active)
25 | Cc1ccc(-c2n[nH]c(=O)c3noc(-c4ccc(C)cc4)c23)cc1 | 6.11% (active)
26 | CC(=O)Oc1ccccc1C(=O)N=C1[Se]CCCN1C(=O)c1ccccc1OC(C)=O | 12.7%
27 | CCN1C(=O)N(CC)C2C1NC(=S)N2/N=C/C=C/c1cccs1 (stereo not given) | -41.3% (active)
28 | C/C(=C\CCc1ccsc1)CC/C=C(\C)CCCN1CCN(CCO)CC1 | -38.3% (active)
29 | COc1ccc2c(c1)c(/C(O)=C1\COC(=O)C1=O)cn2Cc1ccc(F)cc1 | 85.6%
30 | Cc1ccc(S(=O)(=O)OC[C@]23CCC(C)(C)C[C@H]2C2=CC[C@@H]4[C@@]5(C)CCCNC(C)(C)[C@@H]5CC[C@@]4(C)[C@]2(C)CC3)cc1 | 24.5%
31 | O=c1c2c(c3ccccc3n1-c1ccccc1)NC(=S)NC2c1ccc(Cl)cc1 (stereo not given) | 22.1%
32 | O=C(NC(Cc1ccccc1)C(=O)CCl)OCc1ccccc1 (stereo not given) | 39.8%
33 | CCOc1cc(C(C)(C)C)ccc1C1=N[C@H](c2ccc(Cl)cc2)[C@H](c2ccc(Cl)cc2)N1C(=O)N1CCN(CC#Cc2cccc3c2CN([C@@H]2CCC(=O)NC2=O)C3=O)CC1 | -20.9% (active)
34 | O=C(CCl)NC1c2ccccc2Oc2ccccc21 | 78.4%
35 | Clc1nccc2c(-c3csc(-c4c[nH]c5ccc(Br)cc45)n3)c[nH]c12 | 9.77% (active)
36 | N#CC(=C1C=CC(=NO)C=C1)c1ccccc1 | 4.88% (active)
37 | COc1cc(Cc2cc(OC)c(O)c(OC)c2)cc(OC)c1O | 44%
38 | O=c1c2sc3ncc(Br)cc3c2ncn1-c1cccc(Cl)c1 | 84.5%
39 | C=C(C)C1CCC(=C)C2CCC3(C)OC12/C=C(/COC(C)=O)CCC3O (stereo not given) | 90.8%
40 | O=C(CN1CCN(c2ccc(Cl)cc2)CC1)N1CCN(c2nnc(-c3ccccc3)c(-c3ccccc3)n2)CC1 | -50.1% (active)
